Consider 40 compounds from PubChem BioAssay.

The source made the active and inactive calls.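 How the source made its calls: active means Her2 level under about 52% in both replicate screens, with viability over 70% of control (limit read from the data); inconclusive means Her2 under the limit in one screen only, or viability under 70%; inactive means Her2 level above the set limit.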

The term viability denotes a read-out of living cells in per cent, often relative to untreated cells.

Sequence of Receptor tyrosine-protein kinase erbB-2 (Homo sapiens) (P04626 whole entry, looked up): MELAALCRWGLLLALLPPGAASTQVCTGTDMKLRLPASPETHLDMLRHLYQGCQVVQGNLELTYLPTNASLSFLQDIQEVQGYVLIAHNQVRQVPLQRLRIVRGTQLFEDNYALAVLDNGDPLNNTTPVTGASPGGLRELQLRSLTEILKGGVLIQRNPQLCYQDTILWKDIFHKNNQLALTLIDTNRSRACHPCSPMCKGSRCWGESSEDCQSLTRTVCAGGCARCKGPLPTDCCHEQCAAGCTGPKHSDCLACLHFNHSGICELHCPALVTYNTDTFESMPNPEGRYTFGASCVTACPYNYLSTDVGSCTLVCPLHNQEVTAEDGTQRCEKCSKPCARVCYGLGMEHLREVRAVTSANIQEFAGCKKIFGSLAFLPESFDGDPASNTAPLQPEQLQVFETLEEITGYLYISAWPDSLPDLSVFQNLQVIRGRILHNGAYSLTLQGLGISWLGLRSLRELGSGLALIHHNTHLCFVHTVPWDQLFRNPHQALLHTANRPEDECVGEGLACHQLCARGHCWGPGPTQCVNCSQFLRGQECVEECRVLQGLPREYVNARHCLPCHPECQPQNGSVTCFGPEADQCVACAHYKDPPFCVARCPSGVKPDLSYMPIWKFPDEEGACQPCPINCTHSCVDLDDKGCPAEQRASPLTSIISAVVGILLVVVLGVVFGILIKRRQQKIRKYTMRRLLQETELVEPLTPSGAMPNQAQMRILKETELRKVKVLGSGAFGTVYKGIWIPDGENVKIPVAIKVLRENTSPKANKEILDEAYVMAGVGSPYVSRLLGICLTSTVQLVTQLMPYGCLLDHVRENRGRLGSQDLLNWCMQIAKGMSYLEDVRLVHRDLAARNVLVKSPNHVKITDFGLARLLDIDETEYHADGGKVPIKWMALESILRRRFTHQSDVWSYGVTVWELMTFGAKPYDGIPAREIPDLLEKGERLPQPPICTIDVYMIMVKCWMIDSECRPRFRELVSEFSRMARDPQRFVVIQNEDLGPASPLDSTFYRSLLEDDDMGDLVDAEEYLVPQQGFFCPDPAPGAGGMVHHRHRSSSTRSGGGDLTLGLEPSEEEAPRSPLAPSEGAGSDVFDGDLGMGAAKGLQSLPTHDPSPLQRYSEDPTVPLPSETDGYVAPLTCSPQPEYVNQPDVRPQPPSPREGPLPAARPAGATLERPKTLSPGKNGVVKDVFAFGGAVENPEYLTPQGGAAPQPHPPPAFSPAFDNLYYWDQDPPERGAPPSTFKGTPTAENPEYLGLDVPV

Test system in one assay: not listed separately
The experiment in a line: reducers of endogenous Her2 protein level, primary screen, SKBR3 breast tumor cells, AlphaScreen, ATP viability (AID 461).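 On viability: percent of carrier control wells set as 100% viability.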 To be noted: 18-24 h, measured here: SKBR3 viability, ATP luminescence, at 10 µM. Background: In Alpha technology, singlet oxygen from a donor bead excites a nearby acceptor bead.
As to `O=C(C1CCN(c2nnc(-n3cccc3)s2)CC1)N1CCc2ccccc2C1`, the viability is 88%. On the same count and under the same terms, under `Cc1c(C(=O)NC2CC2)oc2ccc(S(=O)(=O)N3CCCCCC3)cc12` stands 81.5%; under `Cc1sc2nc(SCC(=O)NCCO)n(C)c(=O)c2c1C`, 91%. The same measure, in the same setting: in the case of `S=c1[nH]nc(-c2ccccc2)n1C1C=CCCC1` (stereo not drawn) it was 95.5%; in that of `c1ccc(N2CCN(Cc3cn4cccnc4n3)CC2)cc1`, 98%.

For `CCCCc1ccc(NC(=O)C2CCCO2)cc1` (stereo not drawn), the viability is 92%. On to `Cc1[nH]c2ccccc2c(=O)c1CN1CCCCC1`, for which the viability came out at 99%. The same measure, in the same setting: under `Cc1ccccc1-n1c(Cn2c(=O)sc3ccccc32)nnc1SCC(=O)N1CCCC1` stands 109%; under `COc1ccccc1-n1c(=O)[nH]c2c(C(N)=O)nc(CC(C)C)nc21`, 81%.

Take `Cc1ccccc1-c1nc(CN2CCC(C(=O)N3CCC(C(N)=O)CC3)CC2)c(C)o1`: the viability worked out at 108%. The same measure, in the same setting: in the case of `CCCCN(CC)CCCNC(=O)c1cc2c(=O)n(C)c3ccccc3c2n1C` it was 76%; in that of `Cc1nn(-c2ccc(F)cc2)c2c1cc(C#N)c1nc3ccccc3n12`, 102%.

Turning to `CCCn1c(OC)nc2c1c(=O)n(C)c(=O)n2C`, the viability amounted to 89.5%. On the same count and under the same terms, in the case of `CCOC(=O)Cc1ccc(NS(=O)(=O)c2ccc(SC)cc2)cc1` it was 89%; in that of `CC(C)Sc1nc2c(c(=O)n1-c1ccc(F)cc1)SCC2`, 114%. As for `COc1cccc(C2CC(c3c(Cl)cccc3Cl)n3nc(N)nc3N2)c1` (stereo not drawn), the viability worked out at 97%. Same read-out and setting: in the case of `Cc1cccc(OCCNC(=O)c2ncn[nH]2)c1` it was 100%. Regarding `COc1ccc(S(=O)(=O)N2CCN(c3ccc(C)cc3C)CC2)cc1OC`, the viability came out at 94.5%. As for `CS(=O)(=O)NCCSCc1c(F)cccc1Cl`, the viability turned out to be 89.5%.

With `CC(C)CCNC(=O)Cn1c(NCCC(C)C)nc2c1c(=O)n(C)c(=O)n2C`, the viability is 121%. On the same count and under the same terms, in the case of `CCOC(=O)N1CCC(NC(=O)C2CCCN(C(=O)c3cc4sccc4n3C)C2)CC1` (stereo not drawn) it was 113%; in that of `CCOC(=O)N1CCC(NC(=O)c2cc(C(=O)NC3CCCC3)ccc2CO)CC1`, 97.5%.

Another assay concerns the target Receptor tyrosine-protein kinase erbB-2 (Homo sapiens) (UniProt P04626). The description is as above. The conditions noted are these: 18-24 h, at 10 µM, stronger effect = lower value.
Turning to `CCOC(=O)C1CCN(C(=O)CN(c2ccc(Cl)c(C(F)(F)F)c2)S(C)(=O)=O)CC1`, the Her2 level was 100% (inactive). Take `CCOc1ccccc1C(=O)Nc1cc(=O)n(C)c(=O)n1C`: the Her2 level was 88.5% (inactive). On the same count and under the same terms, in the case of `Cc1ccc(-c2cc3nc4c(c(=O)n3[nH]2)CCCC4)cc1` it was 119% (inactive); in that of `CCOC(=O)C(C)Sc1nnc(Cc2cc(=O)[nH]c(=O)[nH]2)n1-c1ccc(Cl)cc1` (stereo not drawn), 96.5% (inactive); in that of `c1nc(NCC2CCCO2)c2[nH]cnc2n1` (stereo not drawn), 91.5% (inactive). On the same count and under the same terms, under `O=C(Nc1ccc(Cl)cn1)c1cccnc1` stands 112% (inactive); under `O=C1c2ccccc2C(=O)N1C/C=C/CN1C(=O)c2ccccc2C1=O`, 91.5% (inactive).

Take `O=c1oc2c3c4c(cc2cc1-c1nc2ccccc2[nH]1)CCCN4CCC3`: the Her2 level was 65.5% (inactive). Same read-out and setting: under `CCCCC(=O)NCCc1cc2c(C)ccc(C)c2[nH]c1=O` stands 95% (inactive); under `O=C(NCc1ccc(F)cc1)c1cc2ccccn2n1`, 98.5% (inactive); under `COc1cccc(C2C3=C(N=C4SCC(=O)N42)c2ccccc2CC3)c1OC` (stereo not drawn), 115% (inactive). Same read-out and setting: in the case of `CCOC(=O)N1CCC(c2cc(=O)n3[nH]c(C)c(-c4ccc(F)cc4)c3n2)CC1` it was 80.5% (inactive); in that of `C=CCn1c(=O)n(CCOC)c(=O)c2sc3ccccc3c21`, 105% (inactive).

As for `Cc1ccc2cc(CCNC(=O)C(C)C)c(=O)[nH]c2c1C`, the Her2 level is 102% (inactive). Same read-out and setting: under `COc1ccc(S(=O)(=O)N2CCCC2C(=O)Nc2ccc(O)cc2)cc1` (stereo not drawn) stands 106% (inactive); under `Cc1cccc(-n2ncc3c(NCc4cccnc4)ncnc32)c1`, 93% (inactive). Still for that read-out and setting: in the case of `COc1cccc(NC(=O)C2CCCN(S(=O)(=O)c3cccc4cccnc34)C2)c1` (stereo not drawn) it was 102% (inactive).

Take `CCc1nnc(NC(=O)COC(=O)CN2C(=O)c3ccccc3C2=O)s1`: the Her2 level is 101% (inactive).

In the case of `O=C(C1CCN(c2nnc(-n3cccc3)s2)CC1)N1CCc2ccccc2C1`, the Her2 level was 93.5% (inactive). The same measure, in the same setting: in the case of `Cc1c(C(=O)NC2CC2)oc2ccc(S(=O)(=O)N3CCCCCC3)cc12` it was 106% (inactive); in that of `Cc1sc2nc(SCC(=O)NCCO)n(C)c(=O)c2c1C`, 108% (inactive); in that of `S=c1[nH]nc(-c2ccccc2)n1C1C=CCCC1` (stereo not drawn), 104% (inactive). With `c1ccc(N2CCN(Cc3cn4cccnc4n3)CC2)cc1`, the Her2 level is 94% (inactive). Still for that read-out and setting: in the case of `CCCCc1ccc(NC(=O)C2CCCO2)cc1` (stereo not drawn) it was 122% (inactive). The same measure, in the same setting: in the case of `Cc1[nH]c2ccccc2c(=O)c1CN1CCCCC1` it was 103% (inactive). The same measure, in the same setting: under `Cc1ccccc1-n1c(Cn2c(=O)sc3ccccc32)nnc1SCC(=O)N1CCCC1` stands 90.5% (inactive).
